Assay outcomes deposited in PubChem BioAssay by several laboratories.
CCHFV vOTU inh: blocks the CCHF virus ovarian tumor domain protease; CCHFV vOTU protease, Pep-AMC fluorescence; inhibition, % at 11.5 µM; 370,000 tested, 0.55% active; AID 651958; in the data active means inhibition above about 30%; further: 0% = vehicle wells with enzyme and 100% = no enzyme wells
3CLpro inhibitor: SARS-CoV 3CLpro protease inhibition | P0C6X7 | recombinant SARS-CoV 3CLpro, quenched FRET peptide cleavage | inhibition, % at 6 µM | 290,000 tested, 0.14% active; in the data active means inhibition above about 12%
DUSP3 inh: blocks human VHR1 dual specificity phosphatase; P51452; recombinant VHR phosphatase, pNPP absorbance; inhibition, % at 13.3 µM; 290,000 tested, 0.52% active; AID 1654; in the data active means inhibition above about 50%
Target sequence (P51452 whole entry, looked up): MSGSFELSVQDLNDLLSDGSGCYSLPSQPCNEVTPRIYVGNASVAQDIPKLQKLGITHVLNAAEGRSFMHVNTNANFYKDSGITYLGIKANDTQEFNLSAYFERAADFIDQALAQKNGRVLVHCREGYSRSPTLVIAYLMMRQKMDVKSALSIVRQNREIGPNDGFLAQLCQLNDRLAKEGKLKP
RecA splice inh: inhibitors of M. tuberculosis RecA intein splicing; AID 2221; cell-free RecA intein splicing, fluorescence; inhibition, % (no concentration beside the values); 290,000 tested, 0.75% active; P9WHJ3; in the data active means inhibition above about 30%;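 further: 0% = vehicle wells and 100% = reference inhibitor control wells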
* marks the source's active call; other numbers are inactive results. An excerpt weighted towards active compounds, which were near 1.5% of everything screened.

How did COCCn1c(SCCN2CCOCC2)nc2c1c(=O)[nH]c(=O)n2C do in these assays?
CCHFV vOTU inh: 0; 3CLpro inhibitor: -4; DUSP3 inh: 58*; RecA splice inh: 9

Results for CCCCC[C@H](O)/C=C/[C@@H]1[C@@H](C/C=C\CCCC(=O)OC)[C@@H](O)C[C@H]1O ?
3CLpro inhibitor: 8; DUSP3 inh: 5; RecA splice inh: 41*

How did CCOC(=O)C1=C(COC(=O)COc2ccc(C(=O)CC)cc2)NC(=O)NC1C (stereo not given) do in these assays?
CCHFV vOTU inh: 12; RecA splice inh: -2

How did COC(=O)C(C)(C)ONC(=O)Nc1ccccc1 do in these assays?
CCHFV vOTU inh: -14; 3CLpro inhibitor: 4; DUSP3 inh: 16; RecA splice inh: 1

How did CC(C)C(NC(=O)c1ccc(Cl)cc1)C(=O)NCC1CCCO1 (stereo not given) do in these assays?
CCHFV vOTU inh: 19; 3CLpro inhibitor: -4; DUSP3 inh: -7; RecA splice inh: 1

What do the screens show for `CCCCNC(=O)CSc1cc(=O)n(C)c2ccccc12`?
CCHFV vOTU inh: 7; 3CLpro inhibitor: 4; DUSP3 inh: -7; RecA splice inh: 0

What do the screens show for `COc1cc(/C=C2\SC(N)=NC2=O)ccc1OCC(=O)Nc1ccc(C)cc1`?
CCHFV vOTU inh: 20; 3CLpro inhibitor: 3; DUSP3 inh: 14; RecA splice inh: -3

Results for CCOC(=O)c1nn(-c2ccccc2)c(=O)c2c(N)scc12 ?
CCHFV vOTU inh: 37*; 3CLpro inhibitor: -3; DUSP3 inh: 5

How did O=C(N/N=C\c1cc(Cl)ccc1O)c1ccc(S(=O)(=O)N2CCCCC2)cc1 do in these assays?
CCHFV vOTU inh: 0; 3CLpro inhibitor: 0; DUSP3 inh: 64*; RecA splice inh: 0

How did CC(C)CCOc1ccc(/C=C2\CCn3c2nc2cc(C(=O)O)ccc2c3=O)cc1 do in these assays?
CCHFV vOTU inh: 2; 3CLpro inhibitor: 4; DUSP3 inh: 56*

What do the screens show for `CCCCCCCCN1C(=O)[C@H](CC(=O)N2CCOCC2)C[C@@]2(C(=O)OC)CC(C)(C)CC=C12`?
CCHFV vOTU inh: 29

Results for CCCn1c(SCC(=O)NC2CCCCC2)nnc1-c1ccco1 ?
CCHFV vOTU inh: 7; 3CLpro inhibitor: -3; DUSP3 inh: 58*; RecA splice inh: 0

Results for c1ccc2c(c1)CCN(CCCNc1nc3ccccc3n3cnnc13)C2 ?
CCHFV vOTU inh: 12; 3CLpro inhibitor: -1; DUSP3 inh: 54*

How did COCCN(Cc1ccco1)C(=O)C1CCCN(c2ncnc3c2nc2n3CCCCC2)C1 (stereo not given) do in these assays?
CCHFV vOTU inh: 5; 3CLpro inhibitor: -11; DUSP3 inh: 52*; RecA splice inh: 1

How did O=C(NCc1ccccc1)c1onc(CSc2ccccc2)c1C(=O)NCC1CC1 do in these assays?
CCHFV vOTU inh: 16; DUSP3 inh: 11; RecA splice inh: 0

Results for CC1(C(=O)NS(=O)(=O)c2cccc(C#N)c2)CCN1C(=O)C1CCCCC1 (stereo not given) ?
CCHFV vOTU inh: 1

What do the screens show for `COc1cccc(CNC(=O)[C@H]2CCCN2C(=O)C2CCCN2C(=O)c2ccc(OC)c(F)c2)c1` (stereo not given in full)?
CCHFV vOTU inh: -7

What do the screens show for `COC(=O)Nc1ccc(S(=O)(=O)NNC(=O)c2c(O)c3ccccc3n(C)c2=O)cc1`?
CCHFV vOTU inh: 4; 3CLpro inhibitor: -1; DUSP3 inh: -18; RecA splice inh: -6

How did COc1ccc(CCNC(=O)c2ccc(S(=O)(=O)N(C)c3ccccc3)cc2)cc1OC do in these assays?
CCHFV vOTU inh: 14; 3CLpro inhibitor: 2; DUSP3 inh: 52*; RecA splice inh: 2

What do the screens show for `Cc1nc2c(=O)[nH]c(=S)[nH]c2[nH]c1=O`?
CCHFV vOTU inh: -9

Results for O=C1c2cc([N+](=O)[O-])ccc2-c2ncccc21 ?
CCHFV vOTU inh: 2; 3CLpro inhibitor: 7; DUSP3 inh: 4; RecA splice inh: 46*

What do the screens show for `NC(=O)[C@@H]1CCOc2c(I)cc([N+](=O)[O-])cc2C(=O)N[C@@H](CO)C(=O)NCC(=O)N1`?
CCHFV vOTU inh: 2; 3CLpro inhibitor: -1; DUSP3 inh: -34; RecA splice inh: 1

Results for O=C(Nc1ccc(C(=O)NCCCN2CCCCC2)cc1)C1=CSCCO1 ?
CCHFV vOTU inh: 1; 3CLpro inhibitor: -1; DUSP3 inh: 57*; RecA splice inh: -3

Results for c1ccc(C2[C@H]3CN(Cc4cccnc4)[C@H](c4ccccc4)C34CC2(c2cccnc2)C4)cc1 (stereo not given in full) ?
CCHFV vOTU inh: 6; DUSP3 inh: 19; RecA splice inh: 37*

Results for CCCCn1c(N)c(N(CC)C(=O)c2ccccc2C)c(=O)[nH]c1=O ?
CCHFV vOTU inh: 6; 3CLpro inhibitor: -6; DUSP3 inh: 52*; RecA splice inh: 1

What do the screens show for `CCCOc1ccc2oc(=O)c3c(c2c1)CCCN3C(=O)CN1CCN(c2ncccn2)CC1`?
CCHFV vOTU inh: 0; 3CLpro inhibitor: 5; DUSP3 inh: 56*; RecA splice inh: 4

How did Cc1occc1C(=O)n1cnc2ccccc21 do in these assays?
3CLpro inhibitor: -7; DUSP3 inh: 13; RecA splice inh: 0

Results for Nc1cc(=O)n(Cc2ccccc2)c(N)c1C(=O)NCc1ccccc1 ?
CCHFV vOTU inh: 2

What do the screens show for `O=S(=O)(Cc1ccccc1)c1cnc2ccccc2n1`?
CCHFV vOTU inh: 2; 3CLpro inhibitor: 3; DUSP3 inh: 22; RecA splice inh: 30*

What do the screens show for `COc1ccccc1CNC(=O)C(=O)c1cn(CC(=O)N2CCCC2)c2ccccc12`?
CCHFV vOTU inh: 10; 3CLpro inhibitor: -3; DUSP3 inh: 52*; RecA splice inh: 0

Results for COc1ccc(Cl)cc1NC(=O)C(C)OC(=O)Cn1cc(C(F)(F)F)ccc1=O (stereo not given) ?
CCHFV vOTU inh: 5

What do the screens show for `Cc1ccc2c(C(=O)CN3CCCCC3CCO)c(C)[nH]c2c1` (stereo not given)?
CCHFV vOTU inh: 11; 3CLpro inhibitor: 1; DUSP3 inh: 4; RecA splice inh: -1

How did CC(=O)Nc1cc2c(c([N+](=O)[O-])c1C)C(C)(C)CC2(C)C do in these assays?
CCHFV vOTU inh: -4

How did Cc1ccc(CS(=O)(=O)c2ncc(Cl)c(C(=O)Nc3ccc(OC(F)F)cc3)n2)cc1 do in these assays?
CCHFV vOTU inh: 21; 3CLpro inhibitor: -4; DUSP3 inh: 12; RecA splice inh: 14

What do the screens show for `CC(C)(C)c1csc(NC(=O)c2c(F)c(F)c(F)c(F)c2F)n1`?
CCHFV vOTU inh: 13; 3CLpro inhibitor: 10; DUSP3 inh: 8; RecA splice inh: 31*

Results for CCOc1cc(C(c2c(C)[nH][nH]c2=O)c2c(C)[nH][nH]c2=O)ccc1OS(=O)(=O)c1ccccc1 ?
CCHFV vOTU inh: -4; 3CLpro inhibitor: -3; DUSP3 inh: -8; RecA splice inh: 97*

How did Cc1cccc(NC(=O)CNC(=O)COc2cccnc2[N+](=O)[O-])c1C do in these assays?
CCHFV vOTU inh: -11

How did CCOC(=O)C1=C(C)OC(N)=C(C#N)C1c1ccc(OC)c(CSc2ccccn2)c1 (stereo not given) do in these assays?
CCHFV vOTU inh: 8; 3CLpro inhibitor: 1; DUSP3 inh: 4; RecA splice inh: 5
